# Shown are actives, neighbours in structure and some others; about 19% of the full set was active somewhere.
# Pf growth 96h = P. falciparum growth inhibition at 96 hours; P. falciparum luciferase reporter growth, 96 h; Potency, µM (series often up to 28.7 µM), for inactives: at the highest dose activity change, negative = inhibition, most hits filed as inhibitors; hit rate 6.9% among 320,000; AID 504834; further: potency means the concentration at half of the fitted maximal effect; on the % scale 0 is the no-effect control and ±100 the full control effect
#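 Erythrocytes infected with luciferase-expressing P. falciparum were dispensed at 2% hematocrit and 0.05% parasitemia (final), then incubated with compounds 96 hours at 37 C in 5% CO2. Luminescence after detection reagent addition reported growth.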
# SARS PLP yeast = inhibitors of SARS-CoV papain-like protease in yeast; S. cerevisiae expressing SARS-CoV PLpro, growth rescue; Potency, µM (doses to about 32.9 µM), for inactives: top-dose activity, positive = growth rescue, usual class: activators; hit rate 0.19% among 330,000; AID 485353; calls by dose curve; further: potency means the concentration at half of the fitted maximal effect; 0% is about no effect; nearly all actives have a fitted effect of over 55% in size
# AMA1-RON2 inh = AMA1-RON2 (P. falciparum) interaction inhibition; AlphaScreen AMA1-biotinylated RON2 peptide binding; Potency, µM (top dose mostly 58.2 µM), inactives show at the top dose activity change, negative = inhibition, most hits filed as inhibitors; hit rate 0.2% among 360,000;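 further: potency means the concentration at half of the fitted maximal effect; 0% = vehicle wells and -100% = peptide control; nearly all actives have a fitted effect of over 45% in size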
#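 AMA1 (3D7) with his tag at 25 nM final met compounds first, then biotinylated RON2 peptide at 25 nM; detection used donor plus acceptor beads, 10 µg/mL apiece, read by AlphaScreen after 30 min at room temperature.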
# CHX counter = counter-screen hit for Shiga toxin inhibitors, cycloheximide | cell reporter, cycloheximide protein synthesis inhibition counterscreen | max response, % | hit rate 12% among 300,000; in the data active means max response mostly above about 13%, no sharp cut-off; inactive means mostly below about 14%; further: read at 38.3 µM for the half of the compounds with a filed dose; 0% is about no effect
# Shiga inhibitor = Shiga toxin inhibition | Vero cells, Shiga toxin protein synthesis inhibition reporter | inhibition, % at 38.7 µM | hit rate 9.2% among 290,000; in the data active means inhibition mostly above about 28%, no sharp cut-off; inactive means mostly below about 43%; further: 0% is about no effect
# Pf growth 48h = P. falciparum growth inhibition at 48 hours (one generation); P. falciparum luciferase growth in erythrocytes, 48 h; Potency, µM (top dose mostly 28.7 µM), for the others: at the highest dose activity change, negative = inhibition, most hits filed as inhibitors; hit rate 5.9% among 310,000; further: potency means the concentration at half of the fitted maximal effect; on the % scale 0 is the no-effect control and ±100 the full control effect
#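 A one-generation exposure of luciferase-tagged malaria parasites in RPMI 1640/Albumax erythrocyte culture, 37 C and 5% CO2. Inhibition is inferred from decreased luminescence after adding detection reagent.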
# * hit, by the source's call; ? = inconclusive; nt = no result shown; + = active, no number; ! = not confirmed by another sample; [ ] = remark or other dose. Unless noted, the call rests on the fitted dose curve; in most records, active means well fitted curve in the direction sought with a large enough effect; inconclusive means small, poorly fitted or top-dose-only effect, or another doubt; inactive means no such curve, though single readings can be large; an effect the other way counts as inactive or inconclusive.
SMILES,Pf growth 96h,SARS PLP yeast,AMA1-RON2 inh,CHX counter,Shiga inhibitor,Pf growth 48h
Cc1c(C(=O)NCc2cccc([N+](=O)[O-])c2)sc(=O)n1Cc1ccccc1F,nt,nt,-4%,nt,nt,nt
CCOc1ccccc1C(=O)N1CCN=C1SC,15µM*,11%,0%,-1,10,nt
O=C(NC(=O)c1cc([N+](=O)[O-])ccc1Cl)C1=C(N2CCCC2)COC1=O,nt,4%,3%,nt,nt,nt
COC(=O)C=C1CCC2C3CCC4=CC(=O)C(Br)CC4(C)C3C(=O)CC12C (stereo not drawn),nt,nt,-8%,nt,nt,nt
CCOc1ccc(-c2noc(COC)n2)cc1OC,?,-3%,9%,21*,23,81%
COC/C=C/C1=CC2=CC(=O)C(C)(OC(=O)c3cnc4ccccc4n3)C(=O)C2=CN1CCN1CCOCC1 (stereo not drawn),9.3µM*,-1%,-11%,-2,-3,?
COc1ccccc1-c1nc(-c2ccc(C)nc2OC)no1,-18%,-7%,-2%,49*,93*,192%
c1nc2nc(Nc3ccc(N4CCOCC4)cc3)nc(NC3CCCCC3)c2[nH]1,nt,nt,nt,-12,-24,nt
CC(=O)Oc1c(Br)cc(N(C(C)=O)S(=O)(=O)c2ccccc2)c2ccccc12,?,-8%,15%,2,nt,3.3µM*
Clc1ccc(N=c2ssnc2Cl)cc1,?,-91%,-5%,11,40*,-6%
O=C(c1nnsc1S(=O)c1ccc(Cl)cc1)N1CCOCC1 (stereo not drawn),-6%,-24%,-5%,60*,64,17µM*
Cc1ccc(NC(=O)COc2cccc3ccccc23)c(O)c1,4.7µM*,-2%,0%,nt,nt,5.2µM*
O=c1[nH]c(O)c(N=Nc2ccc(SC(F)F)cc2)c(=O)[nH]1,54%,0%,-12%,20*,36,44%
Clc1nssc1=Nc1ccccc1,-13%,1%,-10%,12,-3,31%
CC[N+](CC)(CC#Cc1ccccc1)CC#Cc1ccccc1,?,1%,-12%,-2,15,1.5µM*
Oc1ccc(N2CCN(Cc3cc4c(cc3Br)OCCO4)CC2)cc1,13µM*,-1%,-19%,-3,-2,12µM*
O=C(Nc1ccc(Nc2ccccc2)cc1)c1ccc(Cl)c([N+](=O)[O-])c1,?,-13%,?,0,6,2%
COC(=O)c1cc2ccccc2c(=O)s1,6%,-10%,7%,15*,9,45%
CCN(CCn1cccn1)C(=O)CCc1nnc(-c2ccccc2)o1,?,0%,2%,37*,57*,?
CC(=O)Oc1ccc(C(=O)[C@H]2[C@H]3C(=O)N(c4ccccc4)C(=O)[C@H]3[C@@H]3C=CC=NN32)cc1,12%,-9%,-7%,11,-10,3%
c1ccc(-c2csc3ncnc(N4CCOCC4)c23)cc1,32%,-1%,2%,2,-8,-4%
O=C(CCc1ccc(F)c(F)c1)NC1CCCN(Cc2ccc(Cl)cc2)C1 (stereo not drawn),9.3µM*,-2%,-2%,-2,-17,-22%
COc1cc(C(=O)Oc2cc(N)n(S(=O)(=O)c3ccccc3)n2)cc(OC)c1OC,-25%,-3%,1%,6,-21,24%
COc1ccc(OC)c(C2N(c3cc(C)on3)C(=O)C3CCCN32)c1 (stereo not drawn),nt,3%,3%,-1,-3,45%
COc1ccc(OC)c(Nc2nc(NCc3ccco3)c3ccccc3n2)c1,43%,-4%,?,-2,nt,?
SMILES,Pf growth 96h,SARS PLP yeast,AMA1-RON2 inh,CHX counter,Shiga inhibitor,Pf growth 48h
COc1ccccc1/C=N/NC(=O)C(=O)Nc1ccccc1OC(F)(F)C(F)F,-2%,20%,5%,-4,-20,-9%
Cc1cc(/C=C(/C#N)c2cccc(Cl)c2)c(C)n1C,?,-4%,8%,19*,16,37%
COc1ccccc1Nc1nnc(Cc2ccccc2)c(=O)[nH]1,12µM*,0%,6%,-2,-2,22%
CC(=O)Nc1cccc(C(=O)OCC(=O)c2ccccc2Cl)c1,107%,-2%,4%,35*,125*,191%
Cc1ccc([C@H]2N[C@]3(CCCN(Cc4ccc(Br)cc4)C3=O)[C@H]3C(=O)N(C)C(=O)[C@@H]23)cc1,nt,nt,-10%,nt,nt,nt
NC(=O)COC(=O)/C=C/c1cccc(Br)c1,4%,-1%,5%,7,19,32%
N#C/C(=C\c1ccc(-c2ccc(C(=O)O)cc2)o1)c1nc2ccccc2[nH]1,21%,0%,11%,8,-7,?
CCn1c(=O)c2c(nc(SCC(=O)Nc3ccccc3)n2C)n(C)c1=O,-16%,1%,5%,-5,-3,-3%
CCCCN(C)C(=O)C1CCN(Cc2ccc(OCc3ccccc3)cc2)CC1,-10%,-7%,-10%,13,+,?
O=C(/C=C/c1ccc([N+](=O)[O-])s1)N1CCCCC1,?,-7%,3%,24*,17,?
Cc1cc(OC(=O)Nc2ccccc2)ccc1Cl,nt,nt,-1%,nt,nt,nt
O=C(N/N=C\c1cccc(Cl)c1)c1ccc(Cn2cccn2)o1,-12%,8%,-18%,5,-18,18%
Cc1c(-c2ccc(Br)cc2)[n+](=O)c2c(n1[O-])CCCC2,-35%[5.75 µM],1%,3%,-8,26,-13%
CCOc1ccc(CN(C)CC(=O)NCc2ccccc2Cl)cc1,?,0%,-13%,12,36*,30%
O[Si](CCCN1CCCCC1)(c1ccc(F)cc1)C1CCCCC1 (stereo not drawn),0.1µM*,-1%,-18%,nt,nt,0.093µM*
CC(C)NS(=O)(=O)c1ccc(OCC(=O)Nc2ccc(F)cc2F)cc1,-32%,13%,-5%,-2,-13,nt
CN(Cc1ccccc1)C(=O)COC(=O)c1cc(Cl)nc(Cl)c1,3%,1%,-2%,-3,-6,15%
NC(=O)C1CCN(Cc2ccc(OCc3ccccc3)cc2)CC1,92%,0%,-1%,25*,54*,105%
CC(C)Oc1ccc(S(=O)(=O)N2CCCCC2)cc1NC(=O)CN1C(=O)NC2(CCCC2)C1=O,?,-5%,11%,nt,nt,12µM*
CC(C)c1ccc(-n2ccnc2SCC(=O)O)cc1,13%,0%,-3%,3,-8,14%
O=C(COc1ccc(Cl)cc1)NNC(=O)c1ccccc1C(=O)O,?,-2%,51%,-4,-21,8%
Nn1c(SCc2ccccc2)nnc1-c1ccco1,-13%,0%,11%,9.3*,2,37%
COc1ccc(S(=O)(=O)N(C)CC(=O)NC2CC2)cc1OC,-25%,-3%,-6%,1,-12,15%
CCCCN(C)CCN1C(=O)C2C(C(=O)Nc3ccc(Cl)cc3)C3C=CC2(O3)C1C(=O)NC1CCCCC1 (stereo not drawn),-3%,11%,-12%,-7,-3,10µM*
